Experimental findings from PubChem BioAssay (EPA / NIEHS) are described below.

Several values for one entry are separate records, joined by “and”; a condition that tells them apart may be missing. Identical values can stand only once. Records with an inconclusive call do not appear. Some compounds were tested as several samples or in several runs, with calls that do not always agree. Activity calls are given as the source filed them. How the source made its calls, unless noted: active means hit-call score of the fitted dose curve at least 0.9, where 1 is the maximum; inconclusive means response in the unintended direction; inactive means score below 0.9.

Test [1] addresses Peroxisome proliferator-activated receptor gamma (Homo sapiens) (UniProt P37231). As to the kind of experiment: NVS_NR_hPPARg: NovaScreen (NVS) Nuclear Receptor Binding Assay for human Peroxisome Proliferator-activated Receptor gamma (PPARg) (AID 2283370). Summed up: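 FP read-out, 2 h post-dose, cell-free extracted receptor protein. Signal loss vs DMSO negative control = binding activity. Single-conc duplicate HTS at 25 uM; concentration-response follow-up for actives.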

In test [2] the target is Estrogen receptor beta (Homo sapiens) (UniProt Q92731). As to the kind of experiment: OT_ER_ERbERb_1440: Odyssey Thera (OT) 24-hour HEK293T Protein-Complementation Assay for Estrogen Receptor-beta/-beta Homodimer (AID 2283380).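 Further: fluorescence gain from ER beta LBD homodimer complementation read by laser scanning cytometry; scored as signal increase over DMSO baseline for both agonists and antagonists.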 Summed up:
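Fluorescence increase, nuclear for agonists or whole-cell for antagonists, relative to DMSO vehicle, quantified by laser scanning cytometer after fixation and Draq5 staining. Readout from 24 h treatment of HEK293T cells carrying complementation-paired ER beta LBD (aa 310-547).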

Test [3] deals with Estrogen receptor (Homo sapiens) (UniProt P03372). As to the kind of experiment: OT_ERa_GFPERaERE_0480: Odyssey Thera (OT) 8-hour HeLa Transcription Induction Assay for Estrogen Receptor (AID 2283381; active means hit-call score of the fitted dose curve at least 0.9, where 1 is the maximum; inactive means score below 0.9). Summed up: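 Fluorescent reporter signal, imaged by microscopy and scored with image-analysis algorithms, was taken 8 h after chemical dosing of HeLa cells; activity was fitted upward relative to DMSO.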

The target is the same in test [4]. As to the kind of experiment: OT_ERa_GFPERaERE_0120: Odyssey Thera (OT) 2-hour HeLa Transcription Induction Assay for Estrogen Receptor (AID 2283382). The essentials:
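HeLa, 384-well, 2 h chemical exposure; GFP reporter induction (ERE), fluorescence microscopy; high content image analysis; positive fitting direction vs DMSO.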

For test [5], the target named is Bile acid receptor (Homo sapiens) (UniProt Q96RI1). As to the kind of experiment: OT_FXR_FXRSRC1_0480: Odyssey Thera (OT) 8-hour HEK293T Protein-Complementation Assay for Farnesoid X receptor/SRC-1 Co-activator (AID 2283383). Summed up:
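Human kidney HEK293T cells carried FXR/SRC-1 fragment-complementation constructs. Compounds were added and incubated 8 h. Reporter reassembly upon receptor–co-activator interaction was then quantified by fluorescence, with curves fitted in the positive direction relative to DMSO.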

Test [6] concerns the target Glucocorticoid receptor (Homo sapiens) (UniProt P04150). Description: NVS_NR_hGR: NovaScreen (NVS) Nuclear Receptor Binding Assay for human Glucocorticoid Receptor (GR) (AID 2283363).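 On AC50: activity is loss of specific radioligand binding signal relative to DMSO.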 The essentials:
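Competitive displacement of a labelled ligand was measured on cell-free receptor preparations after 16 h exposure. Initial testing used 25 uM in duplicate with plate controls; confirmed actives went into concentration series.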

Test [7] deals with human Norepinephrine Transporter (NET), SLC6A2 (gene 6530) (UniProt P23975). As to the kind of experiment: NVS_TR_hNET: NovaScreen (NVS) Transporter Assay for human Norepinephrine Transporter (NET) (AID 2283377).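 Further: cell-free membrane protein extracted from CHO cells expressing human NET.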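 On AC50: displacement of radioligand from human NET seen as loss of scintillation signal.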 The essentials: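 Scintillation counts of filter-retained radioligand served as the readout, taken 1 h post-dosing in a cell-free CHO-derived system. Test chemicals ran first at 25 uM in duplicate; confirmed hits were retested across concentrations.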

For test [8], the target named is Nuclear receptor subfamily 1 group I member 2 (Homo sapiens) (UniProt O75469). As to the kind of experiment: NVS_NR_hPXR: NovaScreen (NVS) Nuclear Receptor Binding Assay for human Pregnane X Receptor (PXR) (AID 2283365).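 Further: a drop in FRET signal versus DMSO baseline means the compound binds.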 The essentials:
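TR-FRET signal read at 2 h in a cell-free human PXR binding format. DMSO served as negative control and baseline; activity scored as signal loss. Single-concentration duplicate screen (25 uM), then concentration-response follow-up.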

For test [9], the system named is guinea pig Dopamine Transporter (DAT), gene 100714898. Description: NVS_TR_gDAT: NovaScreen (NVS) Transporter Assay for guinea pig Dopamine Transporter (DAT) (AID 2283369).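 Further: active compounds lower bound radioligand signal relative to DMSO.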 The essentials: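 Cell-free striatal membrane prep (guinea pig), 2 h exposure, filtration + scintillation readout of radioligand binding. Single-point 25 uM duplicate; actives rerun singleton, top conc 50 uM.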

Test [10] deals with human Dopamine Transporter (DAT), SLC6A3 (gene 6531) (UniProt Q01959). As to the kind of experiment: NVS_TR_hDAT: NovaScreen (NVS) Transporter Assay for human Dopamine Transporter (DAT) (AID 2283374).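 Further: activity means loss of bound radioligand signal relative to DMSO.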 The essentials:
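Test chemicals were first screened in duplicate at 25 uM, with actives retested as concentration series. Displacement of a specific radioligand from cell-free human dopamine transporter was measured after 1 h by filtration and scintillation counting.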

Test [11] addresses rat Serotonin Transporter (SERT), Slc6a4 (gene 25553) (UniProt P31652). As to the kind of experiment: NVS_TR_rSERT: NovaScreen (NVS) Transporter Assay for rat Serotonin Transporter (SERT) (AID 2283375). The essentials:
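Radioligand displacement, filter scintillation readout; rat forebrain membrane prep, 1 h post-dose. Single-conc 25 uM duplicate screen, then concentration-response on actives. Loss of signal vs DMSO baseline.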

Test [12] concerns the target human Adenosine Transporter (Adot), SLC29A1 (gene 2030) (UniProt Q99808). Description: NVS_TR_hAdoT: NovaScreen (NVS) Transporter Assay for human Adenosine Transporter (Adot) (AID 2283368). Summed up: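 U937-derived membranes, cell-free radioligand binding, filter scintillation 1 h after dosing. 25 uM duplicate screen; hits (e.g. 30% inhibition) run in concentration-response up to 50 uM; loss of signal versus DMSO.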

The target in test [13] is human Serotonin Transporter (SERT), SLC6A4 (gene 6532) (UniProt P31645). As to the kind of experiment: NVS_TR_hSERT: NovaScreen (NVS) Transporter Assay for human Serotonin Transporter (SERT) (AID 2283372). The essentials: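 Radioligand binding to native SERT in human platelet membranes, read by filter-based scintillation counting 1 h after dosing. Primary screen in duplicate at 25 uM; actives followed up in concentration series; loss of signal versus DMSO baseline.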

Test [14] has as its system rat Norepinephrine Transporter (NET), gene 83511. As to the kind of experiment: NVS_TR_rNET: NovaScreen (NVS) Transporter Assay for rat Norepinephrine Transporter (NET) (AID 2283373). Summed up: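 Rat forebrain membranes; radioligand binding measured by filter-based scintillation counting 1 hour after dosing. Loss of specific binding versus DMSO baseline scored; primary screen in duplicate at 25 uM, actives followed up in concentration series.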

For test [15], the target named is human Thyroid Receptor Alpha (TRa), THRA (gene 7067) (UniProt P10827). Description: NVS_NR_hTRa_Antagonist: NovaScreen (NVS) Nuclear Receptor Binding Assay for human Thyroid Receptor Alpha Antagonism (TRa) (AID 2283362).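 Further: activity is loss of signal relative to DMSO baseline.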 Summed up:
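AlphaLISA chemiluminescent immunoassay readout, taken 1 h post-dosing in a cell-free system with extracted protein. Activity was scored as signal loss against DMSO negative control, from duplicate single-concentration (25 uM) testing followed by concentration-response follow-up.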

For test [16], the target named is mouse Estrogen Receptor alpha (Era), Esr1 (gene 13982) (UniProt P19785). As to the kind of experiment: NVS_NR_mERa: NovaScreen (NVS) Nuclear Receptor Binding Assay for mouse Estrogen Receptor alpha (Era) (AID 2283378).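 Further: hit means loss of bound radioligand signal relative to DMSO.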 Summed up: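 Filter scintillation counts of bound radioligand, measured 18 h post-dose, gave the readout; decreased signal relative to DMSO controls indicated displacement from mouse Era. Primary screen ran in duplicate at 25 uM; active chemicals were retested across concentrations.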
Chain of mouse Estrogen Receptor alpha (Era), Esr1 (gene 13982) (P19785 whole entry, looked up): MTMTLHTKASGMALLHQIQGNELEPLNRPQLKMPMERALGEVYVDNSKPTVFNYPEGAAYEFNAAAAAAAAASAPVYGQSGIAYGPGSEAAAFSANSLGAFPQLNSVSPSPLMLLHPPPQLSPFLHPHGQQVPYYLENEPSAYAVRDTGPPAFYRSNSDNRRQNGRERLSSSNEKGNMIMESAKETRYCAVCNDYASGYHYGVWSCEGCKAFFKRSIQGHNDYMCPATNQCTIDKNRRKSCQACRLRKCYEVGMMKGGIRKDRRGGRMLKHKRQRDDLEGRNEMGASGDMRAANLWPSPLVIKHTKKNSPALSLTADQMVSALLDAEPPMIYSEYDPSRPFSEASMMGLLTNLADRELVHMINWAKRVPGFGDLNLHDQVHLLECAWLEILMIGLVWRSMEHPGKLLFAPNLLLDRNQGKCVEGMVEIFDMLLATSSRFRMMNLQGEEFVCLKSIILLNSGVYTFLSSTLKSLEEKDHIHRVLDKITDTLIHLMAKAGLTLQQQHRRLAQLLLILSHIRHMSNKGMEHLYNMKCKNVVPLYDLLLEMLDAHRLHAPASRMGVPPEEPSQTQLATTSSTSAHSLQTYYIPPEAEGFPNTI

Chain of Estrogen receptor beta (Homo sapiens) (Q92731 whole entry, looked up, the tested form may be a part): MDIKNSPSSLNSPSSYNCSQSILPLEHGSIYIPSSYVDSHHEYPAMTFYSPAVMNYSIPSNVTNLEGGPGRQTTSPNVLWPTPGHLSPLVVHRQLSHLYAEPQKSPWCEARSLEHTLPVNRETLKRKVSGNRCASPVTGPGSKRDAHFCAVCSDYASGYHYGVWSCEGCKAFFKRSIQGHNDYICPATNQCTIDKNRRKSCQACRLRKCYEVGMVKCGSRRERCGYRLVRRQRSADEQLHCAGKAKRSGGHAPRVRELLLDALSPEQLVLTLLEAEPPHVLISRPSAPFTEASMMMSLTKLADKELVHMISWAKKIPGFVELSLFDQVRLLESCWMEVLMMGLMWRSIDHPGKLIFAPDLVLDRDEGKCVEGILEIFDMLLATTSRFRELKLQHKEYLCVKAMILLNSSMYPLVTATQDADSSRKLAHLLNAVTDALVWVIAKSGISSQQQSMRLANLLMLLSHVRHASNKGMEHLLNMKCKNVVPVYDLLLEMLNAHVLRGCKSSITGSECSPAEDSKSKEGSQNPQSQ
Chain of Nuclear receptor subfamily 1 group I member 2 (Homo sapiens) (O75469 whole entry, looked up): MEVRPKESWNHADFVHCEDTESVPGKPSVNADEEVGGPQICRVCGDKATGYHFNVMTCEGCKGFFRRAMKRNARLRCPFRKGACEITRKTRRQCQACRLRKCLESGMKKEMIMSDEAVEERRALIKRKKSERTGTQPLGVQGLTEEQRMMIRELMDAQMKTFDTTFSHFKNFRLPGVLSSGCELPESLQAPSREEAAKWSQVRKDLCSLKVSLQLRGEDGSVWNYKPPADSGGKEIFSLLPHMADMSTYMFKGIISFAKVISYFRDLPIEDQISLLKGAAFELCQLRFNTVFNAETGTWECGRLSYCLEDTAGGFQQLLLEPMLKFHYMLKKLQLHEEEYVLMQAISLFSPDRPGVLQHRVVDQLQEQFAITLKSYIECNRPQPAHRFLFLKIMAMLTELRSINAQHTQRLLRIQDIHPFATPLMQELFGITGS
Chain of Estrogen receptor (Homo sapiens) (P03372 whole entry, looked up): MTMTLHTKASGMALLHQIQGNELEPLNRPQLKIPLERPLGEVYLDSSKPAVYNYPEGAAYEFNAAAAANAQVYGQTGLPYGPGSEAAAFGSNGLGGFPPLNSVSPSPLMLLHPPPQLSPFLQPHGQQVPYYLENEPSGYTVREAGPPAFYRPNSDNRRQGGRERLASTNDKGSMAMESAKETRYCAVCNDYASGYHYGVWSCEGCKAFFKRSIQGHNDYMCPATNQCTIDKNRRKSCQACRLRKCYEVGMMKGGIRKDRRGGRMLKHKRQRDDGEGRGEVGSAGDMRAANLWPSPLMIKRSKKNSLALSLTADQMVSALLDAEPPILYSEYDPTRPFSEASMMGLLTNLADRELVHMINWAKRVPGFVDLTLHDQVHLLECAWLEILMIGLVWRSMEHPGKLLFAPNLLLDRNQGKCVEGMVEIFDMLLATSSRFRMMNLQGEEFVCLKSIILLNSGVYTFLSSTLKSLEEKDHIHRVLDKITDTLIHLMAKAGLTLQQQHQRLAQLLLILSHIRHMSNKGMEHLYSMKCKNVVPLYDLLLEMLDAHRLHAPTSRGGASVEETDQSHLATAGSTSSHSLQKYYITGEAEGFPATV
Chain of human Adenosine Transporter (Adot), SLC29A1 (gene 2030) (Q99808 whole entry, looked up): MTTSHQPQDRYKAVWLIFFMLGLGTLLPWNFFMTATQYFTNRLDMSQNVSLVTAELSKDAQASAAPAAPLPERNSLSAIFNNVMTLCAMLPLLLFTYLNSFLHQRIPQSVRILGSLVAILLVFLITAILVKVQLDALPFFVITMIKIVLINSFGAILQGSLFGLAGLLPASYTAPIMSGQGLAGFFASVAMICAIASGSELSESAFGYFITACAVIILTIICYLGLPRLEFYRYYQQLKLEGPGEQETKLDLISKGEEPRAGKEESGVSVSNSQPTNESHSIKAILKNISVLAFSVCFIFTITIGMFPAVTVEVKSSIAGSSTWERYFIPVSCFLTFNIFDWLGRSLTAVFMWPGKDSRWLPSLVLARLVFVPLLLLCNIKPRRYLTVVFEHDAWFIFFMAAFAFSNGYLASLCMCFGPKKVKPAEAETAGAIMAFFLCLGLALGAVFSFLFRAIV
Chain of human Dopamine Transporter (DAT), SLC6A3 (gene 6531) (Q01959 whole entry, looked up): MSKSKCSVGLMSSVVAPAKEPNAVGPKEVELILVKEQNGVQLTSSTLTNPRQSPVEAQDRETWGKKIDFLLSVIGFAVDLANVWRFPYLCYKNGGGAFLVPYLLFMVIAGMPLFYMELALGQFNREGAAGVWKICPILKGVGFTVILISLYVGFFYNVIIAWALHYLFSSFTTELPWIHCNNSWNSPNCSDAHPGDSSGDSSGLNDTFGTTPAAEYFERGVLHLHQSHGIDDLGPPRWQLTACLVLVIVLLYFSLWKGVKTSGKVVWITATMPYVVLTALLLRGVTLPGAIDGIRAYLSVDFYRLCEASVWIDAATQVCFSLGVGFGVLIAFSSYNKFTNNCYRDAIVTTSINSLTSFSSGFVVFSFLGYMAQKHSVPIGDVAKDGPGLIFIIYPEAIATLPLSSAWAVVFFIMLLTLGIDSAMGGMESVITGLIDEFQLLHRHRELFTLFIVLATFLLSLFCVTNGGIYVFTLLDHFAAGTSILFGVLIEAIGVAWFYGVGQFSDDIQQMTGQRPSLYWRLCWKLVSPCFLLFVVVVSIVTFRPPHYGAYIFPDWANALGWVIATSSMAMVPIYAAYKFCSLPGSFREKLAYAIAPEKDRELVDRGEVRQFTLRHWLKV
Chain of human Norepinephrine Transporter (NET), SLC6A2 (gene 6530) (P23975 whole entry, looked up): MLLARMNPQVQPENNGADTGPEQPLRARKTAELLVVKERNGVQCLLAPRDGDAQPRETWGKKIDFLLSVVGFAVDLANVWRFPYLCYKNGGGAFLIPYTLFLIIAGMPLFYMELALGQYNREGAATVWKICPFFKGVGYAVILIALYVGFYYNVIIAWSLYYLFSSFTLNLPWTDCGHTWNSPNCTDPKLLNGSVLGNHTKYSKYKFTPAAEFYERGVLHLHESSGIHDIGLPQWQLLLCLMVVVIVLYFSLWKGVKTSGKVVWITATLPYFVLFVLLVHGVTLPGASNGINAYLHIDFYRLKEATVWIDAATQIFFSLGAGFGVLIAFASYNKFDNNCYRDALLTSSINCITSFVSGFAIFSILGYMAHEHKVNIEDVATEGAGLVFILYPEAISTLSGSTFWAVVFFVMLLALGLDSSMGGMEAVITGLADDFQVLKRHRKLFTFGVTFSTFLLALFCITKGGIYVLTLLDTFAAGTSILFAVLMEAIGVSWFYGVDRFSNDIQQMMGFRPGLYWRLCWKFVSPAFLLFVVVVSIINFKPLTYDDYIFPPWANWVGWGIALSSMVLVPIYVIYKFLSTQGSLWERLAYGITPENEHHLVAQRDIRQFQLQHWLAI
Chain of Bile acid receptor (Homo sapiens) (Q96RI1 whole entry, looked up, the tested form may be a part): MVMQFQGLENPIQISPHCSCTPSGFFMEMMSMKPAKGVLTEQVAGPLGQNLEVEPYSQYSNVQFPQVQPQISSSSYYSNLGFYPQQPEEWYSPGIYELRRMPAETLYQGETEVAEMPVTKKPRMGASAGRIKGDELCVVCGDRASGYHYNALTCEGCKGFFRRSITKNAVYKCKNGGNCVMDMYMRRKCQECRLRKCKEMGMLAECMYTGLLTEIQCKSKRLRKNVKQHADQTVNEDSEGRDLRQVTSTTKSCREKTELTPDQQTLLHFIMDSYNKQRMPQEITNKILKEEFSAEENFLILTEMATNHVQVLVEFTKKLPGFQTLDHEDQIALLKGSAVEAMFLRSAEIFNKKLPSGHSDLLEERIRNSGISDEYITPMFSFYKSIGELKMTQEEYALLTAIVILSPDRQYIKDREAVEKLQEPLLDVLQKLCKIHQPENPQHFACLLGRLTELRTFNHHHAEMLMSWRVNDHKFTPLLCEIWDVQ
Chain of rat Serotonin Transporter (SERT), Slc6a4 (gene 25553) (P31652 whole entry, looked up): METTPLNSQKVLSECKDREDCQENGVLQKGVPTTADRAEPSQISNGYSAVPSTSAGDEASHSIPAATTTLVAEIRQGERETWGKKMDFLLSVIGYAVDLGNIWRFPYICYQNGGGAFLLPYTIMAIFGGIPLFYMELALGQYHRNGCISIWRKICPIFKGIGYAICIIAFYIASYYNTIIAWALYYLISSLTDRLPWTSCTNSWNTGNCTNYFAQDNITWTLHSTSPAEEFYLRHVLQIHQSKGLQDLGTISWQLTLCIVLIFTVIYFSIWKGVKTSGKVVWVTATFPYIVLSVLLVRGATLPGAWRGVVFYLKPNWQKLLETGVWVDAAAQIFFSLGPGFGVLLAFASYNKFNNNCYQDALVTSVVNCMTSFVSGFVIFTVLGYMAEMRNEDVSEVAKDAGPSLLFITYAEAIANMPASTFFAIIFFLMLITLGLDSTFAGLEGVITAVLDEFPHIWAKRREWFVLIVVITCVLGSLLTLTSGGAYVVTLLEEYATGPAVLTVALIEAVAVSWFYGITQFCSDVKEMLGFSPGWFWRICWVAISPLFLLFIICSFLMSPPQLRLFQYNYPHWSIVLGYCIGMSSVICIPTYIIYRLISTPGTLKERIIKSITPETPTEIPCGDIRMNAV

Turning to `CC[C@H](NC(=O)c1cc(F)ccc1NS(=O)(=O)c1cccc2cccnc12)c1ccccc1`, the compound was called inactive in [1], in test [2], in test [3] and in test [4]. For the same compound, the half-maximal activity concentration (AC50) – broadly, the concentration at which the activity in the assay is half-maximal – in test [5] is 31.9 µM (active).

As for `CN1C(=O)N(c2ccccc2Br)Cc2cnc(Nc3ccc4c(c3)OCC(CO)O4)nc21` (stereo unspecified), the result in [6], in [2] and in [4] was inactive. For the same compound, the AC50 in test [1] was 25 µM (active); in [7] it was 4.72 µM (active); in test [3], 55.4 µM (active); in test [5], 0.34 µM (active).

Consider `CC(C)(C)c1csc(-c2cc3cc(OCc4ccccc4CC(=O)O)ccc3o2)n1`, for which, in [1], the AC50 was 0.00229 µM (active). Moreover, the call in [2], in test [3], in [4] and in test [5] was inactive.

On to `Oc1ccccc1`, for which, in test [8], the result was inactive.

For the compound `c1ccc2n[nH]nc2c1`, the outcome in test [1] and in test [2] was inactive.

Consider `c1ccc(C[n+]2cccc3ccccc32)cc1`, for which the AC50 in test [9] is 10.1 µM (active); in [10], 9.52 µM (active); in test [11] it was 6.24 µM (active); in test [7] it was 15.4 µM (active). Moreover, the compound was classed as inactive in test [2], in test [3], in test [4] and in test [5].

Turning to `Cc1cc2c(cc1C(F)(F)F)N(C(=O)Nc1ccc(Oc3cccnc3C)nc1)CC2`, the outcome in test [2], in test [3] and in test [4] was inactive. Further, the AC50 in test [5] is 19.1 µM (active).

Turning to `O=C1c2ccccc2C(=O)N1CCc1noc(-c2ccc(CN3CCCCCC3)s2)n1`, the half-maximal activity concentration (AC50) in [12] is 21.1 µM (active); in test [9], 13.9 µM (active); in [14], 7.26 µM (active); in test [11] it was 9.05 µM (active); in test [7] it was 6.14 µM (active). Also, the call in [13], in [3] and in test [4] was inactive.

With `O=c1ccc2ccccc2o1`, the compound was classed as inactive in test [2], in test [3], in [4] and in test [5].

`O=C1CCC(C2CCCCC2)CC1`: the call in test [15], in test [8], in test [1], in [2] and in [5] was inactive. The half-maximal activity concentration (AC50) in [5] was 33.1 µM (active) and 50 µM (active).

`Oc1ccc2ccccc2c1`: the call in test [6] and in [1] was inactive. The half-maximal activity concentration (AC50) was 21.3 µM (active) in test [9]; 7.87 µM (active) in [14]; 10.1 µM (active) in test [10]; 8.73 µM (active) in test [11]; 7.32 µM (active) in [7]; 45.7 µM (active) in test [2].

As to `Cc1oc2c(NC(=O)c3c(Cl)cccc3Cl)cccc2c1C(C)(C)O`, the AC50 in [12] was 25 µM (active). The compound was called inactive in test [1], in test [3], in [4] and in test [5].

For the compound `O=C1O[C@H]([C@@H](O)CO)C(O)=C1O`, the compound was called inactive in [1] and in test [2].

As to `COc1cc(C(=O)NC2CCN(C)CC2)ccc1Nc1ncc2c(n1)N(C1CCCC1)CC(F)(F)C(=O)N2C`, the AC50 in [6] was 9.44 µM (active); in test [12] it was 1.27 µM (active); in [9], 13.8 µM (active); in test [14], 9.31 µM (active); in test [10] it was 8.6 µM (active); in test [7] it was 23.2 µM (active). Moreover, the values for the concentration at half-maximal activity (AC50) in test [16], in test [2] and in test [5] were 1.49 µM (active), 1.94 µM (active) and 11 µM (active), respectively. Moreover, the compound was called inactive in test [11], in test [3] and in test [4].

Consider `Clc1ccccc1C(c1ccccc1)(c1ccccc1)n1ccnc1`, for which the results for the AC50 in test [6] and in test [3] were 0.7 µM (active) and 79 µM (active), respectively. Moreover, the compound was called inactive in [8], in test [7], in test [16], in [2] and in [4].

As for `Cc1ccc(C(C)C)cc1`, the call in test [3], in test [4] and in test [5] was inactive.

Regarding `CCCCCCCCCCCC[N+](C)(C)C`, the call in [12], in test [1] and in test [2] was inactive. Besides, the AC50 in test [9] is 25 µM (active); in test [10] it was 10.5 µM (active); in [11], 13.7 µM (active); in [7] it was 7.96 µM (active).

`Cc1occc1C(=O)Nc1ccc(C(=O)N2CCC(F)(F)/C(=C\C(=O)N3CCC(N4CCCCC4)CC3)c3ccccc32)cc1`: the half-maximal activity concentration (AC50) in test [12] is 8.75 µM (active); in test [9], 7.8 µM (active). Also, the compound was classed as inactive in test [2], in [3] and in test [4].

In the case of `OCCO`, the compound was called inactive in test [3] and in test [4].

For `O=C=NCCCCCCN=C=O`, the half-maximal activity concentration (AC50) in test [10] is 16.3 µM (active). The outcome in test [2], in test [3] and in test [4] was inactive.

In the case of `CC(=O)N1CCN(c2ccc(OC[C@H]3CO[C@](Cn4ccnc4)(c4ccc(Cl)cc4Cl)O3)cc2)CC1`, the concentration at half-maximal activity (AC50) in [10] was 11.2 µM (active); in [7] it was 9.91 µM (active); in test [3] it was 81.2 µM (active); in test [4], 94 µM (active). The compound was classed as inactive in [16] and in test [2].
